These results are taken from PubChem BioAssay (Tox21).

The structures appear in SMILES notation. Records with an inconclusive call do not appear. Active and inactive are the calls of the source. Unless noted, calls follow the shape of the full dose curve.

A short description of assay [1]: qHTS assay to identify small molecule agonists of the sonic hedgehog signaling (Shh) pathway (AID 1259368).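 Also: NIH/3T3-derived 3T3Gli1-Luc cells carrying a stable Gli1-driven firefly luciferase reporter; nearly all actives have a fitted effect of over 15% in size.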 The conditions noted are these: NIH/3T3 Gli1-Luc reporter, luciferase, 24 h, active compounds read high; series mostly up to 92.4 µM. Summed up: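 Steps: seed 3T3 Gli1-Luc cells, incubate 4 hr at 37 C, pin-transfer compounds in DMSO alongside a positive control, incubate 24 hr, add luciferase detection reagent, wait 30 min at room temperature, read luminescence.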

Assay [2] is described as follows: qHTS assay to identify small molecule antagonists of the sonic hedgehog signaling (Shh) pathway (AID 1259369). Also: nearly all actives have a fitted effect of over 45% in size. Also: potency is read from the fitted curve at half-maximal effect. The conditions noted are these: NIH/3T3 Gli1-Luc reporter, Shh antagonist, luminescence 24 h; series mostly up to 92.4 µM. Summed up:
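Inhibition of Shh signalling is measured as reduced Gli1-response-element firefly luciferase output in an NIH/3T3-derived stable reporter clone stimulated with conditioned medium for 24hr.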

Assay [3] addresses Estrogen receptor beta (Homo sapiens) (UniProt Q92731). Briefly: qHTS assay to identify small molecule agonists of the estrogen receptor beta (ER-beta) signaling pathway (AID 1259377; active = well fitted activation curve with a large enough effect in the signal ratio in the repeat runs, not every such curve was filed as active; the % refers to the signal ratio). Particulars: ER-beta-UAS-bla HEK293T, beta-lactamase FRET ratio, 16 h; series mostly up to 92.4 µM. Summed up: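 Measured by fluorescence intensity from a B/G FRET beta-lactamase substrate (2 h, room temperature) in ER-beta-UAS-bla HEK293T cells treated with DMSO-dissolved compounds for 16 hr at 37C and 5% CO2.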

Assay [4] has the same target. Nature of the assay: qHTS assay to identify small molecule antagonists of the estrogen receptor beta (ER-beta) signaling pathway (AID 1259378; active = well fitted inhibition curve with a large enough effect in the signal ratio in the repeat runs, not every such curve was filed as active; the % refers to the signal ratio). Particulars: ER-beta-UAS-bla HEK293T, beta-lactamase FRET ratio, 16 h; series mostly up to 92.4 µM. In a few lines:
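ER-beta-UAS-bla HEK293T (GripTite) cells in 2% charcoal-stripped FBS medium were preincubated 6 hr at 37C, dosed with compound, then stimulated with 1 nM E2 (final) for 16 hr; beta-lactamase reporter read by B/G FRET fluorescence after 2 hr substrate loading.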
(In qHTS, concentration-response curves come from the screen itself.)

Assay [5] can be described thus: qHTS assay to identify small molecule agonists of the androgen receptor (AR) signaling pathway in the presence of an antagonist - cell viability counter screen (AID 1259379; active = well fitted curve in the direction sought with a large enough effect in the repeat runs; an effect the other way counts as inactive or inconclusive;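 also: MDA-kb2 human breast cancer cells carrying an MMTV luciferase reporter; nearly all actives have a fitted effect of over 25% in size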). The conditions noted are these: MDA-kb2 viability, CellTiter-Fluor, 16 h; series mostly up to 92.4 µM. Summed up: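 Fluorescence from CellTiter-Fluor, added after 15 hr and read 1 hr later, gave cell viability. Cells were MDA-kb2 exposed to compounds (15 concentrations) in the presence of 3.0uM nilutamide at 37C, 0% CO2.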

Assay [6] can be described thus: qHTS assay to identify small molecule agonists of the estrogen receptor beta (ER-beta) signaling pathway - cell viability counter screen (AID 1259380; active = well fitted curve in the direction sought with a large enough effect in the repeat runs; an effect the other way counts as inactive or inconclusive; also: nearly all actives have a fitted effect of over 30% in size; also: potency is read from the fitted curve at half-maximal effect). Particulars: ER-beta-bla HEK293T viability, CellTiter-Glo luminescence, 16 h; series mostly up to 92.4 µM. In a few lines:
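Same-well viability counter screen. Cells: ER-beta-UAS-bla HEK293T, plated 6 hr before compound, in 2% charcoal-stripped FBS. Compound exposure 16 hr, 37C; viability by CellTiter-Glo luminescence after 30 min at room temperature.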

The nature of assay [7]: qHTS assay to identify small molecule antagonists of the estrogen receptor beta (ER-beta) signaling pathway - cell viability counter screen (AID 1259382; active = well fitted curve in the direction sought with a large enough effect in the repeat runs; an effect the other way counts as inactive or inconclusive; also: nearly all actives have a fitted effect of over 55% in size). The conditions noted are these: ER-beta-UAS-bla HEK293T viability, CellTiter-Glo luminescence, 16 h; series mostly up to 92.4 µM. Summed up:
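Following a 6 hr plating period, HEK293T cells carrying a UAS-driven beta-lactamase reporter under ER-beta control received compounds and 1nM E2 (final). After 16 hr at 37C and 2 hr substrate loading, CellTiter-Glo luminescence indicated viability.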

For assay [8], the target named is Estrogen receptor (Homo sapiens) (UniProt P03372). Briefly: qHTS assay to identify small molecule agonists of the estrogen receptor alpha (ER-alpha) signaling pathway in the presence of an antagonist (AID 1259383). Also: nearly all actives have a fitted effect of over 15% in size. Also: potency is read from the fitted curve at half-maximal effect. As to activation: top concentration of the series differs between compounds. The conditions noted are these: VM7Luc4E2 cells, ERE-luciferase, +ICI-182,780, 22 h; series mostly up to 92.4 µM. Summed up: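 Cells are hormone-deprived for 5 days (charcoal-stripped FBS, no phenol red), plated for 24hr, spiked with 10.0nM ICI-182,780, then dosed at 15 concentrations. After 22hr at 37C, ONE-Glo luminescence reports ERE-luciferase activity.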
Estrogen receptor (Homo sapiens), sequence (P03372 whole entry, looked up): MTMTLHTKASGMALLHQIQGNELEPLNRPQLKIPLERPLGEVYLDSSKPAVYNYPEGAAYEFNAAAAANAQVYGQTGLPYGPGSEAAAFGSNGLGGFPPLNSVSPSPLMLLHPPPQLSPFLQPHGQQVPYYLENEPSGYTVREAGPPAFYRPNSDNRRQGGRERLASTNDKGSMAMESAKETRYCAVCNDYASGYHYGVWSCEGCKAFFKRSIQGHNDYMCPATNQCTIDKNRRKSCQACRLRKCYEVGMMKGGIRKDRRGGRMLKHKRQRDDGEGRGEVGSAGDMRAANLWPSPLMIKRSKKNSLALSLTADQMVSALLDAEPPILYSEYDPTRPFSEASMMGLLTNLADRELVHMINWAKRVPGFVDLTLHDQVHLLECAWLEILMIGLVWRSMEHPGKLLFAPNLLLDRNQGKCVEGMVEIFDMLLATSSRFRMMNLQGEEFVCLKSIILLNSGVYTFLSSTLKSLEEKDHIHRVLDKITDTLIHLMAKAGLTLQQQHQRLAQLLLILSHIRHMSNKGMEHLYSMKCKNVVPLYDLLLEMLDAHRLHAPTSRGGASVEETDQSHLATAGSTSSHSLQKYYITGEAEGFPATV

Assay [9] can be described thus: qHTS assay to identify small molecule agonists or antagonists of the thyroid stimulating hormone receptor (TSHR) signaling pathway - wild type cell line counter screen (AID 1259384). The conditions noted are these: HEK293 wild type, cAMP HTRF counter-screen, active compounds read high; series mostly up to 92.4 µM. In a few lines: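 Wild-type HEK293 cells were plated 18 h at 37 C/5% CO2, pin-dosed with compound plus Ro20-1724 medium, held 30 min at room temperature, then given cAMP-d2 and anti-cAMP-cryptate; fluorescence was read after 1 h. Fifteen concentrations, triplicate.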

For assay [10], the target named is Androgen receptor (Homo sapiens) (UniProt P10275). Briefly: qHTS assay to identify small molecule agonists of the androgen receptor (AR) signaling pathway in the presence of an antagonist (AID 1259381). Also: nearly all actives have a fitted effect of over 15% in size. Particulars: MDA-kb2 MMTV-luciferase, AR agonist + nilutamide, 16 h; series mostly up to 92.4 µM. In a few lines:
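Cells are MDA-kb2 (human breast carcinoma, MMTV-luc, AR/GR responsive). Nilutamide is present at 3.0uM final throughout; compounds are added at 15 concentrations and incubated 16hr at 37C before ONE-Glo luminescence detection.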
% is scaled to controls: 0 for no effect and ±100 for the full control effect.

Androgen receptor (Homo sapiens), sequence (P10275 whole entry, looked up): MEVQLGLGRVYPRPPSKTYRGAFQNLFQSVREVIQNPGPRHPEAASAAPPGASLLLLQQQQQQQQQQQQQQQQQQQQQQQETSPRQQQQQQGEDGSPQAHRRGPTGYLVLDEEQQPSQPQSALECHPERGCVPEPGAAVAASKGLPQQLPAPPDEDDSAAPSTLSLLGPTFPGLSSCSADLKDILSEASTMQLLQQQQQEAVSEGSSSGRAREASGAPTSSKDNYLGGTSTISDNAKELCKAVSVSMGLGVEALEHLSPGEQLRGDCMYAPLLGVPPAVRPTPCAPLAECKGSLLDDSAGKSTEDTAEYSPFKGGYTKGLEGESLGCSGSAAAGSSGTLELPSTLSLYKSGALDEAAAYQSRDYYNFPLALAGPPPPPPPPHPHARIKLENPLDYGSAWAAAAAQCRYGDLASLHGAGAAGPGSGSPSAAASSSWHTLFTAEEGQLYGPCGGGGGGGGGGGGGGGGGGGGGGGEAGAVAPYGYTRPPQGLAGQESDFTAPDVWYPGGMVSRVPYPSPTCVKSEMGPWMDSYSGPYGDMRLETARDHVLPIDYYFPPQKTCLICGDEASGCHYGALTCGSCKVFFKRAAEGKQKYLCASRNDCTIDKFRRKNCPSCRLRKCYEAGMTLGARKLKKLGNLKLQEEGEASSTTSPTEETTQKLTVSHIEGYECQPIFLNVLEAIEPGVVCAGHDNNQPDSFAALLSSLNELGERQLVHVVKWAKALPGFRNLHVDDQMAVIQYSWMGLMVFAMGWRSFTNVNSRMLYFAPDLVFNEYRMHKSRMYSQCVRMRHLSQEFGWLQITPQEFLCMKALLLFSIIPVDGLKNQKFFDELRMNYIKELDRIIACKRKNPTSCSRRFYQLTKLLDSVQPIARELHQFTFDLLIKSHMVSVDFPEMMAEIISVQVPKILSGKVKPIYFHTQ
Estrogen receptor beta (Homo sapiens), sequence (Q92731 whole entry, looked up): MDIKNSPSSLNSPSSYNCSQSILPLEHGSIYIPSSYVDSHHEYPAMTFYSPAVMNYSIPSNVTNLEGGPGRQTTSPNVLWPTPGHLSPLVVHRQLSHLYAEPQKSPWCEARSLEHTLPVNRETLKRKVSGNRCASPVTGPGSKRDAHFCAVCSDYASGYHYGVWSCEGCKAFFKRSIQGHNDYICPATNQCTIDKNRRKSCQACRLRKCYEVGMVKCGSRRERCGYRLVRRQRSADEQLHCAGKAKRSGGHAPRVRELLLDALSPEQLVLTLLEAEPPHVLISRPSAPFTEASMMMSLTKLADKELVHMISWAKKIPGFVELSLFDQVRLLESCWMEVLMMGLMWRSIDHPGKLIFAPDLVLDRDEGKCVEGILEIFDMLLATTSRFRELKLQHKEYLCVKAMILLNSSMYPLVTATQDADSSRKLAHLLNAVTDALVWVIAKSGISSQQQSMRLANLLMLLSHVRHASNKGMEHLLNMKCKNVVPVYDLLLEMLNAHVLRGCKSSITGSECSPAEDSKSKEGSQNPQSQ

`O=C(Cl)CCl`: the compound was called inactive in assay [1], in assay [4] and in assay [9]. For the same compound, the Potency result in assay [2], in assay [3], in assay [5], in [6], in assay [7] and in assay [8] was “inactive” throughout.
Regarding `[P]#[In]`, the compound was called inactive in assay [1], in [4] and in [9]. Moreover, the Potency entry in [2], in assay [3], in assay [6] and in assay [7] was “inactive” throughout.
As for `CC(Cc1ccccc1)NCCn1cnc2c1c(=O)n(C)c(=O)n2C` (configuration not stated), the outcome in assay [1], in assay [4] and in assay [9] was inactive. Further, the Potency entry in [2], in [3], in assay [6] and in [8] was “inactive” throughout.
On to `CCc1cc(OC)c(C[C@H](C)N)cc1OC`, for which the result in assay [1], in assay [4] and in assay [9] was inactive. The Potency result in assay [2] and in assay [3] was “inactive” each time. Further, in assay [6], the Potency is 71.5 µM (active).
Regarding `C=CC=O`, the compound was classed as inactive in [1], in assay [4] and in [9]. For the same compound, the Potency entry in [2], in [3], in assay [5], in assay [6] and in [7] was “inactive” in each case.
Turning to `COP(=O)(OC)O/C(C)=C/C(=O)N(C)C`, the outcome in [1] and in assay [4] was inactive. Besides, the Potency result in assay [2], in assay [3], in [5], in assay [6] and in [8] was “inactive” throughout.
On to `CCCOC(=O)c1cncn1C(C)c1ccccc1` (configuration not stated), for which the call in assay [1] and in assay [4] was inactive. Also, the Potency entry in [2], in assay [5], in [6], in assay [10], in assay [7] and in [8] was “inactive” throughout.
Consider `COc1cc(CCN)cc(OC)c1OC`, for which the compound was classed as inactive in assay [1] and in [9]. The Potency entry in [2], in [3], in [6], in [7] and in [8] was “inactive” each time.
`CCC(C(N)=O)N1CCCC1=O` (configuration not stated): the compound was classed as inactive in assay [1], in [4] and in assay [9]. The Potency result in assay [2], in assay [3], in assay [6], in [7] and in assay [8] was “inactive” in each case.
For the compound `CCC(=O)c1ccc(Cl)cc1`, the result in assay [1], in assay [4] and in assay [9] was inactive. Further, the Potency result in assay [2], in [3], in assay [5], in assay [6] and in [7] was “inactive” throughout.
For `C[N+]1(C)CCCCC1`, the compound was called inactive in assay [1], in assay [4] and in assay [9]. In addition, the Potency result in assay [2], in [3], in [6], in assay [10] and in [7] was “inactive” in each case.
Regarding `C=CCc1cc(OC)c2c(c1)OCO2`, the compound was classed as inactive in [1], in [4] and in [9]. The Potency entry in assay [2], in assay [3], in [5], in [6] and in assay [7] was “inactive” in each case.
For the compound `CC(C)(N)Cc1ccccc1Cl`, the compound was called inactive in [1] and in assay [4]. The Potency entry in assay [2], in [3], in [5], in [10], in assay [7] and in [8] was “inactive” throughout.
On to `CS(=O)(=O)Cl`, for which the call in assay [1], in [4] and in assay [9] was inactive. The Potency result in assay [2], in assay [3], in [6], in [7] and in assay [8] was “inactive” in each case.
As for `CCCC(C)(COC(N)=O)COC(N)=O`, the outcome in assay [1], in assay [4] and in assay [9] was inactive. The Potency in [2] is 25.8 µM (active). Besides, the Potency result in [3], in [5], in [6] and in assay [7] was “inactive” throughout.
`CC1=C2[C@H]3OC(=O)[C@@H](C)[C@@H]3CC[C@@]2(C)C=CC1=O`: in assay [1], the call was inactive. Moreover, the Potency result in assay [2], in [5] and in assay [6] was “inactive” in each case.
As to `C=CCCC#N`, the result in [1], in [4] and in assay [9] was inactive. Also, the Potency entry in assay [2], in assay [5], in assay [6], in [7] and in assay [8] was “inactive” each time.
In the case of `COP(=O)(O)OC`, the outcome in assay [1] and in assay [9] was inactive. Also, the Potency result in assay [2], in [5], in assay [6], in assay [10] and in assay [8] was “inactive” throughout.
Take `CC(Cc1ccccc1)NCCCCl` (configuration not stated): the result in assay [1], in [4] and in assay [9] was inactive. Further, the Potency entry in assay [2], in assay [5], in [6], in [10], in [7] and in assay [8] was “inactive” each time.
For `O=CCCl`, the compound was called inactive in assay [1] and in [4]. Moreover, the Potency entry in assay [2], in assay [5], in assay [7] and in [8] was “inactive” throughout.
Take `O=S1(=O)OCCO1`: the result in assay [1] and in assay [9] was inactive. In addition, the Potency entry in [2], in assay [5], in assay [6], in assay [10] and in assay [7] was “inactive” each time.
Regarding `Clc1ccc(C(Cl)(Cl)Cl)cn1`, the compound was classed as inactive in assay [1]. For the same compound, the Potency result in assay [2], in assay [5], in assay [6], in assay [10], in [7] and in [8] was “inactive” each time.
`CCN(CCO)CCO`: the compound was classed as inactive in assay [1], in assay [4] and in assay [9]. Further, the Potency entry in assay [2], in [6], in assay [7] and in assay [8] was “inactive” in each case.
On to `ClCCCCCCCl`, for which the call in assay [1] and in assay [4] was inactive. For the same compound, the Potency result in assay [2], in [5], in assay [6] and in [7] was “inactive” each time.
With `COc1cccc([C@@]2(O)CCCC[C@@H]2CN(C)C)c1`, the call in assay [1] and in assay [9] was inactive. Moreover, the Potency entry in assay [2], in assay [5], in assay [6], in [10], in assay [7] and in assay [8] was “inactive” each time.
On to `Clc1cc2c(cc1Cl)Oc1cc(Cl)c(Cl)cc1O2`, for which, in assay [1], the activity change was 0.117% [at 0.349 µM] (inactive). For the same compound, in assay [2], the activity change, negative = inhibition is -6.77% [at 0.349 µM] (inactive). The activity, negative = inhibition in [4] is 4.24% [at 0.349 µM] (inactive). The activity change, negative = cytotoxicity in assay [5] was 1.17% [at 0.35 µM] (inactive); in assay [6], 2.45% [at 0.349 µM] (inactive). For the same compound, the activation was 3.07% [at 0.349 µM] (inactive) in assay [10] and -1.56% [at 0.349 µM] (inactive) in assay [8].
On to `O=C(NC(O)C(Cl)(Cl)Cl)NC(O)C(Cl)(Cl)Cl` (configuration not stated), for which the outcome in [1] and in assay [4] was inactive. Also, the Potency result in [2], in [5], in assay [6], in assay [7] and in assay [8] was “inactive” in each case.
Turning to `CC(C)(C)C(=O)Cl`, the result in assay [1] and in assay [4] was inactive. Moreover, the Potency result in [2], in [5], in assay [6], in [7] and in [8] was “inactive” throughout.
Take `CC(=NC#N)N(C)Cc1ccc(Cl)nc1`: the result in [1], in assay [4] and in [9] was inactive. Besides, the Potency result in [2], in assay [5], in [6] and in assay [7] was “inactive” in each case.
As for `CCCN1CCC[C@@H]2Cc3[nH]ncc3C[C@H]21`, the compound was called inactive in assay [1] and in assay [4]. For the same compound, the Potency entry in assay [2], in [5], in assay [6], in assay [7] and in assay [8] was “inactive” each time.
Consider `CCOC(=O)Nc1cccc(OC(=O)Nc2ccccc2)c1`, for which the call in assay [1], in [4] and in assay [9] was inactive. The Potency result in assay [2], in assay [5], in [6] and in assay [7] was “inactive” throughout. Further, the Potency in [8] was 12.2 µM (active).
